# Values quoted from earlier work in PubChem BioAssay AID977608.
# About 4,300 (100%) of roughly 4,300 compounds were called active. The limit is not given here; nearly all actives have IC50 up to about 1400 µM. So high a share suggests a set chosen from earlier hits. The list shows a part of the results.
# Test: protein-ligand inhibition affinities from structures – PDB-derived complexes (AID 977608)
structure (smiles),measurement,setting,value
O=C(Cc1ccccc1)Nc1nnc(CC=S)s1,IC50,"literature IC50, protein: human glutaminase, PDB entry 3vp1",3300 nM (active)
COc1cc(-c2ccc(NNc3ccc4c(S(O)(O)O)cc(S(O)(O)O)c(N)c4c3O)c(OC)c2)ccc1N=Nc1ccc2c(S(O)(O)O)cc(S(O)(O)O)c(N)c2c1O,IC50,"literature IC50, protein: Macrophage migration inhibitory factor, PDB entry 3u18",810 nM (active)
O=c1cc([C@H]2CCN[C@@H](Cc3ccccc3)C2)o[nH]1,IC50,"literature IC50, protein: plasminogen kringle 1, PDB entry 4cik",370 nM (active)
C[C@@]1(c2cc(NC(=O)c3ccc(Cl)cn3)ccc2F)C[C@@H]2C[C@@H]2C(N)N1 (stereo not given in full),IC50,"literature IC50, protein: BETA-SECRETASE 1, PDB entry 4bfd",96 nM (active)
CN(C)c1ccc2c(c1)CCN(c1cccc(-c3cc(Nc4ccc(C(=O)N5CCOCC5)cn4)c(=O)n(C)c3)c1CO)C2=O,IC50,"literature IC50, protein: Tyrosine-protein kinase BTK, PDB entry 4rfy",100 nM (active)
C[C@H](O[P+](O)(O)O)[C@H](NC(=O)[C@H](CO)NC(=O)[C@H](Cc1cncn1CCCCCCCCc1ccccc1)NC(=O)CCCNC(=O)c1ccccc1)C(N)=O,IC50,"literature IC50, protein: Serine/threonine-protein kinase PLK1, PDB entry 4whl",400 nM (active)
CC(=O)N[C@@H](Cc1cncn1CCCCCCCCc1ccccc1)C(=O)N[C@@H](CO)C(=O)N[C@H](C(N)=O)[C@@H](C)O[P+](O)(O)O,IC50,"literature IC50, protein: Serine/threonine-protein kinase PLK1, PDB entry 4rcp",4420 nM (active)
C[C@@H](O[P+](O)(O)O)[C@H](NC(=O)[C@H](CO)NC(=O)[C@H](Cc1cncn1CCCCCCCCc1ccccc1)NC(=O)CCNC(=O)c1ccc(CO)cc1)C(N)=O,IC50,"literature IC50, protein: Serine/threonine-protein kinase PLK1, PDB entry 4whh",40 nM (active)
O=C(C/C=C1\C=C(C(=O)c2ccc(F)cc2)C=N1)C[C@@H](O)C(=O)O,IC50,"literature IC50, protein: DNA nucleotidylexotransferase, Tdt core, PDB entry 4iqu",580 nM (active)
O=C(NO)c1coc(-c2ccccc2C(F)(F)F)n1,IC50,"literature IC50, protein: METHIONINE AMINOPEPTIDASE, PDB entry 4a6v",1900 nM (active)
CN1CCN(c2ccc(N=C3CC(=O)N(c4ccc(Cl)cc4)N=C3c3ncn[nH]3)cc2)CC1,IC50,"literature IC50, protein: MEMBRANE PRIMARY AMINE OXIDASE, PDB entry 4bty",20 nM (active)
COC1=CC2=C(C(=O)C1)C(=O)O[C@H](C)CCCC(=O)[C@@H](O)[C@@H](O)C/C=C/2,IC50,"literature IC50, protein: Mitogen-activated protein kinase 1, PDB entry 2E14",80 nM (active)
COC1=CC2=C(C(=O)C1)C(=O)O[C@@H](C)CCCC(=O)[C@@H](O)[C@@H](O)C/C=C/2,IC50,"literature IC50, protein: Mitogen-activated protein kinase 1, PDB entry 3w55",80 nM (active)
NC(=O)c1cccc(N)c1,IC50,"literature IC50, protein: Tankyrase-2 TNKS2, PDB entry 4pml",30000 nM (active)
CCOc1ccc2cc(-c3nn(C(C)(C)C)c(N)c3C(N)=O)cnc2c1,IC50,"literature IC50, protein: Calmodulin-domain protein kinase 1 CDPK1, PDB entry 4ona",7 nM (active)
O=C(Nc1ccccc1)Nc1ccc(CCNc2ncnc3oc(-c4ccc(OCCN5CCC(O)CC5)cc4)cc23)cc1,IC50,"literature IC50, protein: Aurora kinase A (T288D mutation), PDB entry 4jbp",41 nM (active)
CN(C)CCOc1ccc(-c2cc3c(NCCc4ccc(NC(=O)Nc5ccccc5)cc4)ncnc3o2)cc1,IC50,"literature IC50, protein: Aurora kinase A (T288D mutation), PDB entry 4jbo",24 nM (active)
CC(C)(O/N=C(\C(=O)N[C@H](C=O)[C@@H](CNC(=O)NCc1cc(=O)c(O)cn1O)NS(O)(O)O)c1csc(N)n1)C(=O)O,IC50,"literature IC50, protein: Penicillin-binding protein 3, PDB entry 4l0l",54 nM (active)
CCN1CCN(c2nc(O)c(Cc3ccc(Cl)c(Cl)c3)s2)CC1,IC50,"literature IC50, protein: Ectonucleotide pyrophosphatase/phosphodiesterase family member 2, PDB entry 3waw",580 nM (active)
CN1CCN(c2nc(O)c(Cc3ccc(Cl)c(Cl)c3)s2)CC1,IC50,"literature IC50, protein: Ectonucleotide pyrophosphatase/phosphodiesterase family member 2, PDB entry 3wav",180 nM (active)
c1ccc2c(c1)[nH]c1cncnc12,IC50,"literature IC50, protein: DUAL SPECIFICITY PROTEIN KINASE TTK, PDB entry 4bi0",58600 nM (active)
Cc1cccc(Cc2nn(C(C)(C)C)c3ncnc(N)c23)c1,IC50,"literature IC50, protein: Proto-oncogene tyrosine-protein kinase Src, PDB entry 4lgg",3 nM (active)
O=CN1CCN(c2nc(-c3ccccc3)ns2)CC1,IC50,"literature IC50, protein: Fatty-acid amide hydrolase 1, PDB entry 4hbp",3.8 nM (active)
N=CCNC(=O)[C@@H]1C[C@@H](S(=O)(=O)c2ccccc2)C[C@H]1C(=O)N1CCOCC1,IC50,"literature IC50, protein: CATHEPSIN S, PDB entry 4bsq",0.7 nM (active)
C=C1CC[C@@H](O[C@H]2C[C@@](O)([C@H](C)NC(=O)c3[nH]c(C)c(Cl)c3Cl)[C@H](O)[C@@H](C)O2)[C@@H]2C=C[C@H](C)[C@H](/C(O)=C3/C(=O)[C@H](C(C)C)N([C@@H]4O[C@@H](C)[C@@H](OC(N)=O)[C@@H](OC(C)=O)[C@H]4OC)C3=O)[C@@H]12,IC50,"literature IC50, protein: DNA GYRASE SUBUNIT B GyrB24, PDB entry 4urm",9 nM (active)
same,IC50,"literature IC50, protein: DNA TOPOISOMERASE IV, B SUBUNIT ParE43, PDB entry 4url",500 nM (active)
C/C=C\NC(=O)Nc1nc2cc(-c3cccnc3)c(=O)n(CCC(C)C)c2s1,IC50,"literature IC50, protein: Topoisomerase IV subunit B, PDB entry 4mot",50 nM (active)
COc1cc(-c2n[nH]c3ccc(C[C@@H](C#N)C(=O)NC(C)(C)CO)cc23)cc(OC)c1OC,IC50,"literature IC50, protein: Ribosomal protein S6 kinase alpha-3 (T493M muation), PDB entry 4jg8",2.5 nM (active)
O=C1N=Nc2nnc(-c3c(-c4ccccc4)nn4ccccc34)cc21,IC50,"literature IC50, protein: Insulin receptor (K1278N mutation), PDB entry 4ibm",1800 nM (active)
Cc1ccccc1S(=O)(=O)N(CCN(Cc1cncn1C)c1ccc(C=N)cc1)CC1CCN(C(=O)OC(C)(C)C)CC1,IC50,"literature IC50, protein: CaaX farnesyltransferase alpha subunit Ram2, PDB entry 4lnb",275 nM (active)
COc1ccccc1-c1noc2nc(C)[nH]c(=O)c12,IC50,"literature IC50, protein: Class III chitinase ChiA1, PDB entry 4tx6",2600 nM (active)
CC[C@H](C)[C@H](NC(=O)[C@@H](c1cc(Cl)cc(Cl)c1)N(C)C)C(=O)NCc1ccnc(C=N)n1,IC50,"literature IC50, protein: Protease AVP8, PDB entry 4pis",60 nM (active)
COc1ccc([C@]2(C)CCSC(N)N2)cc1 (stereo not given in full),IC50,"literature IC50, protein: BETA-SECRETASE 1, PDB entry 4bek",41200 nM (active)
Cc1ccc(-c2cc3c(NC([P+](O)(O)O)[P+](O)(O)O)ncnc3s2)cc1,IC50,"literature IC50, protein: Farnesyl pyrophosphate synthase, human FPPS, PDB entry 4jvj",22 nM (active)
O[P+](O)(O)C(Nc1ncnc2sc(-c3ccc(C4C=C4)cc3)cc12)[P+](O)(O)O,IC50,"literature IC50, protein: Farnesyl pyrophosphate synthase, human FPPS, PDB entry 4l2x",39 nM (active)
